{"source": "PubChem BioAssay (EPA / NIEHS)", "key": {"[1]": {"biological_target": "Peroxisome proliferator-activated receptor gamma (Homo sapiens) (UniProt P37231)", "sequence (P37231 whole entry, looked up)": "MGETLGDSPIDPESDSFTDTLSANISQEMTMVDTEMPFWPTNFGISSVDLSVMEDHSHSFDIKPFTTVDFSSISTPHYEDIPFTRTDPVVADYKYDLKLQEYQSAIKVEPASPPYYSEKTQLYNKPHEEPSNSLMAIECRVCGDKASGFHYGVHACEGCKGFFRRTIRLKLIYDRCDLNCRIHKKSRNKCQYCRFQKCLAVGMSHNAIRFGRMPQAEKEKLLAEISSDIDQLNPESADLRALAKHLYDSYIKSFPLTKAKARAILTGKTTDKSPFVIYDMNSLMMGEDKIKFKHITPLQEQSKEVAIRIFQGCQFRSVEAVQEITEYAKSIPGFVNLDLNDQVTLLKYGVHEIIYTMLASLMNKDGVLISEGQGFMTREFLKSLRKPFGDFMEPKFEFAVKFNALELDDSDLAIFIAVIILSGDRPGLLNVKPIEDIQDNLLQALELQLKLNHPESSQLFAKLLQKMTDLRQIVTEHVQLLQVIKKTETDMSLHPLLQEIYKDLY", "assay": "NVS_NR_hPPARg: NovaScreen (NVS) Nuclear Receptor Binding Assay for human Peroxisome Proliferator-activated Receptor gamma (PPARg) (AID 2283370)", "how_it_was_run": "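Cell-free binding to extracted PPARg protein, read by fluorescence polarization 2 h after dosing; loss of signal relative to DMSO baseline marks displacement. Primary screen in duplicate at 25 uM, actives retested in concentration series.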"}, "[2]": {"biological_target": "human Norepinephrine Transporter (NET), SLC6A2 (gene 6530) (UniProt P23975)", "sequence (P23975 whole entry, looked up)": "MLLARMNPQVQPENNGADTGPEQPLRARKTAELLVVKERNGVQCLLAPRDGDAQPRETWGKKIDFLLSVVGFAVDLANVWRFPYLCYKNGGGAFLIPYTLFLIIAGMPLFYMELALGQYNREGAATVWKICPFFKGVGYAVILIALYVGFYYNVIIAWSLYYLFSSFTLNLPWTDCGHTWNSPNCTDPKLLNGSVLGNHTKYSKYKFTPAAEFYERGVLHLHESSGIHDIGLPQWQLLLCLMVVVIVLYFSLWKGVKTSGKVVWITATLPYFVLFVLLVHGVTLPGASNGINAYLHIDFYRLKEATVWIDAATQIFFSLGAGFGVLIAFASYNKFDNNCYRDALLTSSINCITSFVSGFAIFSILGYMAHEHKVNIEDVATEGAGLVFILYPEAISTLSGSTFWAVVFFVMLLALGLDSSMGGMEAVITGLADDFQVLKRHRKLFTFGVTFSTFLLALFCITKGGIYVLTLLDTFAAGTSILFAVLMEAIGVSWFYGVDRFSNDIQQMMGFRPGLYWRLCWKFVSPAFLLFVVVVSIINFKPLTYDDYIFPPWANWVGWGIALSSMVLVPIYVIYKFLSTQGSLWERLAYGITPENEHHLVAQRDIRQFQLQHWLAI", "assay": "NVS_TR_hNET: NovaScreen (NVS) Transporter Assay for human Norepinephrine Transporter (NET) (AID 2283377)", "how_it_was_run": "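In this cell-free binding screen, chemicals at 25 uM (duplicate) compete with a radioligand for CHO-derived human NET over 1 hour, with filter-based radiodetection.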"}, "[3]": {"test_system": "guinea pig Dopamine Transporter (DAT), gene 100714898", "assay": "NVS_TR_gDAT: NovaScreen (NVS) Transporter Assay for guinea pig Dopamine Transporter (DAT) (AID 2283369)", "method": "NVS_TR_gDAT is a biochemical, single-readout assay that uses extracted gene-proteins from Guinea pig striatal membranes in a tissue-based cell-free assay. Measurements were taken 2 hours after chemical dosing in a 48-well plate.NVS_TR_gDAT is one of one assay component(s) measured or calculated from the NVS_TR_gDAT assay. It is designed to make measurements of radioligand binding, a form of binding reporter, as detected with scintillation counting signals by Filter-based radiodetection technology.Data from the assay component NVS_TR_gDAT was analyzed into 1 assay endpoint. This assay endpoint, NVS_TR_gDAT, was analyzed in the positive analysis fitting direction relative to DMSO as the negative control and baseline of activity. Using a type of binding reporter, loss-of-signal activity can be used to understand changes in the binding as they relate to the gene Slc6a3. Furthermore, this assay endpoint can be referred to as a primary readout, because the performed assay has only produced 1 assay endpoint. To generalize the intended target to other relatable targets, this assay endpoint is annotated to the transporter intended target family, where the subfamily is neurotransmitter transporter.\nBinding assays used specific radioligands (tritiated, iodinated) with non-radioactive competitive displacement ligands in agonist or antagonist protocols (as indicated) and various reference compounds and inhibitors to titrate specific binding to receptors and transporters. Most enzyme assays (CYPs, kinases, phosphatases, proteases, HDACs) used recombinant protein and specific substrates (fluorescence mostly, some colorimetric and radioactive) and inhibitors, followed by a biochemical separation of substrate and product. All assays for the biochemical HTS were initially run in duplicate at a single concentration (10 uM for CYP450 assays and 25 uM for all others). Assay-chemical combinations meeting a pre-defined threshold (e.g., 30% inhibition and other criteria defined below) were then run in singleton concentration-response format with maximum concentration of 20 uM for CYPs and 50 uM for all others. Each assay was run with positive and negative controls, and concurrent controls on every plate. The follow-up (secondary) screen tested active chemical-pairs in concentration series, as well as a few additional assays not tested in the primary screen, some selected negative inactives, and several cases re-run in the concentration series for confirmatory purposes."}, "[4]": {"test_system": "rat Norepinephrine Transporter (NET), gene 83511", "assay": "NVS_TR_rNET: NovaScreen (NVS) Transporter Assay for rat Norepinephrine Transporter (NET) (AID 2283373)", "how_it_was_run": "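Competitive radioligand displacement at the rat NET using forebrain membrane preparations, 1 h incubation, filter-based scintillation readout. Primary testing in duplicate at a single 25 uM concentration; confirmed actives retested across concentrations.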"}, "[5]": {"biological_target": "human Dopamine Transporter (DAT), SLC6A3 (gene 6531) (UniProt Q01959)", "sequence (Q01959 whole entry, looked up)": "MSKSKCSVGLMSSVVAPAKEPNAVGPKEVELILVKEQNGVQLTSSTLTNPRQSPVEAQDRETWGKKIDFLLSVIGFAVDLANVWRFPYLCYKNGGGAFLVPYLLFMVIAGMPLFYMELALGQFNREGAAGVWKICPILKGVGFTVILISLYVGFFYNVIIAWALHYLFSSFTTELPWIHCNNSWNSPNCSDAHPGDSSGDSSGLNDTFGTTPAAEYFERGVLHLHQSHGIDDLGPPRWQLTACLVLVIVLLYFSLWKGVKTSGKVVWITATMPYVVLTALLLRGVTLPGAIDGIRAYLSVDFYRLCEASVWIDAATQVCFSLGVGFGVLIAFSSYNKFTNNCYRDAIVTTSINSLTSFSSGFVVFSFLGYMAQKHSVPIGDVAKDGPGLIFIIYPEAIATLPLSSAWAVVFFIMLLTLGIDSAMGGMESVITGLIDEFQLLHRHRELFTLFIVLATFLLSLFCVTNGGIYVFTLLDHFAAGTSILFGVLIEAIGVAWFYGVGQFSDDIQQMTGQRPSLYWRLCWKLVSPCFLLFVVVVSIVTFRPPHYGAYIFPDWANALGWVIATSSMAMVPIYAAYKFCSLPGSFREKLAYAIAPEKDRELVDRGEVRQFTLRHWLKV", "assay": "NVS_TR_hDAT: NovaScreen (NVS) Transporter Assay for human Dopamine Transporter (DAT) (AID 2283374)", "how_it_was_run": "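Extracted human SLC6A3 protein incubated 1 h with radioligand and test chemical; bound fraction separated on filters and counted. Single 25 uM duplicate screen preceded concentration-response follow-up; positive and negative controls on every plate.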"}, "[6]": {"biological_target": "mouse Estrogen Receptor alpha (Era), Esr1 (gene 13982) (UniProt P19785)", "sequence (P19785 whole entry, looked up)": "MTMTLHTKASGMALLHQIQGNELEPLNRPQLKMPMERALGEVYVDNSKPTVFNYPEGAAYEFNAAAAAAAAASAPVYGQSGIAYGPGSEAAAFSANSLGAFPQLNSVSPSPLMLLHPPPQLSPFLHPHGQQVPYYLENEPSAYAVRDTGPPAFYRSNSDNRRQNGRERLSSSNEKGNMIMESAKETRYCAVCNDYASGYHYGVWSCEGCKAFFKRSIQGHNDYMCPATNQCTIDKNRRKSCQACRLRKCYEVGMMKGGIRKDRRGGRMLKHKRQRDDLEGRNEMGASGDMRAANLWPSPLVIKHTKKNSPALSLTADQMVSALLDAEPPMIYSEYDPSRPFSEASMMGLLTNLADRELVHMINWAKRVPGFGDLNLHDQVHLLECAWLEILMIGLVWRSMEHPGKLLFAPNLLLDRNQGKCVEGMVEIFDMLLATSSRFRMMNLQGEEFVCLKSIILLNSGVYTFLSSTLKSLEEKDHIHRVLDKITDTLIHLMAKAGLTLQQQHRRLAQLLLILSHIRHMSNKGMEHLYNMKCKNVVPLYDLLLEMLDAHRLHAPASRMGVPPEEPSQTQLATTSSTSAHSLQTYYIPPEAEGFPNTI", "assay": "NVS_NR_mERa: NovaScreen (NVS) Nuclear Receptor Binding Assay for mouse Estrogen Receptor alpha (Era) (AID 2283378)", "how_it_was_run": "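Cell-free radioligand binding with extracted mouse Era protein; competitive displacement of radiolabelled ligand, read by filter-based scintillation counting 18 hours after dosing. Loss of signal versus DMSO baseline taken as binding; single screening concentration 25 uM, actives followed in concentration series.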"}, "[7]": {"biological_target": "human Serotonin Transporter (SERT), SLC6A4 (gene 6532) (UniProt P31645)", "sequence (P31645 whole entry, looked up)": "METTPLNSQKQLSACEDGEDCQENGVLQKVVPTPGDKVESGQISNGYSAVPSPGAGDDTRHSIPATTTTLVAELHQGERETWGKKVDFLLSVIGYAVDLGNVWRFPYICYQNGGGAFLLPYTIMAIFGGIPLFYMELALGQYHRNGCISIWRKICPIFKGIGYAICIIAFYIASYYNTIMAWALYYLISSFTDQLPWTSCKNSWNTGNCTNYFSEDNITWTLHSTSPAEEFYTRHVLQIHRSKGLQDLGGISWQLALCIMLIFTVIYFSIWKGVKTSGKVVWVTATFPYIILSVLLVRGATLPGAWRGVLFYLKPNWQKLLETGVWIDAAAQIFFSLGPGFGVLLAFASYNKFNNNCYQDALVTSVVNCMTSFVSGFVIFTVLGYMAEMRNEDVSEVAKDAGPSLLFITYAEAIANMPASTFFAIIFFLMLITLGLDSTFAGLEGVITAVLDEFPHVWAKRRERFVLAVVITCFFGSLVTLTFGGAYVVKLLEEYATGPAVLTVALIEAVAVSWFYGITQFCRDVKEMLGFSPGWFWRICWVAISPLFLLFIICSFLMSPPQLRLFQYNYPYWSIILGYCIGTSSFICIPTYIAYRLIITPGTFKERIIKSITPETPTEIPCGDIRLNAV", "assay": "NVS_TR_hSERT: NovaScreen (NVS) Transporter Assay for human Serotonin Transporter (SERT) (AID 2283372)", "how_it_was_run": "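Human platelet membrane preparation; displacement of radioligand from serotonin transporter measured after 1 h by filtration and scintillation counting. Single 25 uM duplicate screen, then concentration series for actives, with DMSO as negative baseline.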"}, "[8]": {"biological_target": "human Adenosine Transporter (Adot), SLC29A1 (gene 2030) (UniProt Q99808)", "sequence (Q99808 whole entry, looked up)": "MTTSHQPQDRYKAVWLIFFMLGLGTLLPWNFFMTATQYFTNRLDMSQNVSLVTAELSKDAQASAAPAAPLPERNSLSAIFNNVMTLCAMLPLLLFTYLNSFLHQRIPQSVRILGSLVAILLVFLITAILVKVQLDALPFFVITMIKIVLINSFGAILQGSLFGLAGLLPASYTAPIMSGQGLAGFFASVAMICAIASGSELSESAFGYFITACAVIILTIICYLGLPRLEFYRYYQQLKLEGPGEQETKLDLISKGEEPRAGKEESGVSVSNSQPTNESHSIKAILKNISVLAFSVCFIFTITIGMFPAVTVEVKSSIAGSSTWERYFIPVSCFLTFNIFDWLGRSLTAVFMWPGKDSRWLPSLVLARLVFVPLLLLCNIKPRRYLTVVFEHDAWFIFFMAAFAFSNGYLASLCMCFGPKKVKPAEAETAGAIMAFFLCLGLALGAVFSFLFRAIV", "assay": "NVS_TR_hAdoT: NovaScreen (NVS) Transporter Assay for human Adenosine Transporter (Adot) (AID 2283368)", "how_it_was_run": "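Binding displacement on U937 extracted protein, read 1 h post-dose by filtration and scintillation counting. Primary duplicate test at 25 uM, then singleton concentration series with 50 uM top; DMSO baseline.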"}, "[9]": {"biological_target": "Norway rat Vesicular Monoamine Transporter (VMAT2), neurotransmitter transporter, Slc18a2 (gene 25549) (UniProt Q01827)", "sequence (Q01827 whole entry, looked up)": "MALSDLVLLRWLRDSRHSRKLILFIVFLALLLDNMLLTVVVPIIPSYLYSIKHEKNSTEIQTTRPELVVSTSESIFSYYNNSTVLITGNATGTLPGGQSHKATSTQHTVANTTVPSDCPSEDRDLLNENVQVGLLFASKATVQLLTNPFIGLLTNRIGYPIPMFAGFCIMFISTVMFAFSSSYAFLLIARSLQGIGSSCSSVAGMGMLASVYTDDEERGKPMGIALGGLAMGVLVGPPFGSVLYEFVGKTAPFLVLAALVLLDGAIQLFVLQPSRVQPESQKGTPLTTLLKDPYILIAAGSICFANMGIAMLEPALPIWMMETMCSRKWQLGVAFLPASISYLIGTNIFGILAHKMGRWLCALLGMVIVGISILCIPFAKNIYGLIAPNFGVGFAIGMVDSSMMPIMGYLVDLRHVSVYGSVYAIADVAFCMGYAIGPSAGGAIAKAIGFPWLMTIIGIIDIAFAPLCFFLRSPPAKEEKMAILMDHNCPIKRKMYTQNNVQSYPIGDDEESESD", "assay": "NVS_TR_rVMAT2: NovaScreen (NVS) Transporter Assay for Norway rat Vesicular Monoamine Transporter (VMAT2), neurotransmitter transporter (AID 2283376);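 further: actives lower the bound radioligand signal below the DMSO level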", "how_it_was_run": "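Binding endpoint from rat forebrain tissue, cell-free; 1 h incubation; filtered radioligand counted; 25 uM duplicate primary then dose series; DMSO negative control.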"}, "[10]": {"biological_target": "rat Serotonin Transporter (SERT), Slc6a4 (gene 25553) (UniProt P31652)", "sequence (P31652 whole entry, looked up)": "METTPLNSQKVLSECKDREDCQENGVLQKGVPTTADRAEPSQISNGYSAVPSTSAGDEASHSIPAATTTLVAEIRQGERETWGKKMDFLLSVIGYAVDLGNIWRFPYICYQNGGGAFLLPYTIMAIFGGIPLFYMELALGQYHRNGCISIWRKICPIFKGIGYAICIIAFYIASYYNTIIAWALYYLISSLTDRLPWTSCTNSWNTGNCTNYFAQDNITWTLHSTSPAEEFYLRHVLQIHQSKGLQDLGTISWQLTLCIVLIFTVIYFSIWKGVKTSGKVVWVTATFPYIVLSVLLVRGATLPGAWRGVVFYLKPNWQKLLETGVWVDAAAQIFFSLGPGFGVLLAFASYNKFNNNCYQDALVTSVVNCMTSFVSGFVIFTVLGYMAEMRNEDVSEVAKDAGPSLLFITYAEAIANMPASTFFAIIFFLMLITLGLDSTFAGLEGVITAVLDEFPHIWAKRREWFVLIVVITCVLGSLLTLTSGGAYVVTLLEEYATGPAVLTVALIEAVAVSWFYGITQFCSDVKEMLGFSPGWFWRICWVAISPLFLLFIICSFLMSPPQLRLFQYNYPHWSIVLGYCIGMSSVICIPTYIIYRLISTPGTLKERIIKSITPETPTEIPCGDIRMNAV", "assay": "NVS_TR_rSERT: NovaScreen (NVS) Transporter Assay for rat Serotonin Transporter (SERT) (AID 2283375)", "how_it_was_run": "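Rat forebrain membranes were incubated with test chemical for 1 hour; radioligand binding to SERT was measured by filter-based scintillation counting. Primary screen ran in duplicate at 25 uM, with actives followed up in concentration series; DMSO served as negative control.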"}}, "note": "Several values for one entry are separate records, joined by “and”; a condition that tells them apart may be missing. Equal entries are not always repeated. Records with an inconclusive call do not appear. Some compounds were tested as several samples or in several runs, with calls that do not always agree. Activity calls are given as the source filed them. How the source made its calls: active means hit-call score of the fitted dose curve at least 0.9, where 1 is the maximum; inconclusive means response in the unintended direction; inactive means score below 0.9.", "data": [{"compound": "c1ccc2c(c1)Nc1ccccc1S2", "values": [{"measurement": "outcome", "setting": "[1]", "value": "inactive"}, {"measurement": "AC50", "setting": "[2]", "value": "6.58 µM (active)"}]}, {"compound": "CCOP(=S)(OCC)SCSCC", "values": [{"measurement": "outcome", "setting": "[1]", "value": "inactive"}]}, {"compound": "CCC(C)(C)c1ccc(O)cc1", "values": [{"measurement": "AC50", "setting": "[3]", "value": "17.3 µM (active)"}, {"measurement": "outcome", "setting": "[4]", "value": "inactive"}, {"measurement": "AC50", "setting": "[5]", "value": "10 µM (active)"}, {"measurement": "AC50", "setting": "[2]", "value": "16.1 µM (active)"}, {"measurement": "AC50", "setting": "[6]", "value": "25 µM (active)"}]}, {"compound": "O=NN1CCCC1", "values": [{"measurement": "outcome", "setting": "[1]", "value": "inactive"}]}, {"compound": "CCCCCCCc1ccc(O)cc1", "values": [{"measurement": "outcome", "setting": "[1]", "value": "inactive"}, {"measurement": "AC50", "setting": "[5]", "value": "6.26 µM (active)"}, {"measurement": "AC50", "setting": "[6]", "value": "4.96 µM (active) and 14.5 µM (active)"}, {"measurement": "outcome", "setting": "[6]", "value": "inactive"}]}, {"compound": "Nc1ccc2ccccc2c1", "values": [{"measurement": "outcome", "setting": "[1]", "value": "inactive"}, {"measurement": "AC50", "setting": "[4]", "value": "14.9 µM (active)"}, {"measurement": "AC50", "setting": "[5]", "value": "12.9 µM (active)"}, {"measurement": "AC50", "setting": "[2]", "value": "5.64 µM (active)"}]}, {"compound": "ClC1=C(Cl)C2(Cl)C3C(Cl)C(Cl)CC3C1(Cl)C2(Cl)Cl", "note": "(stereo not given)", "values": [{"measurement": "outcome", "setting": "[1]", "value": "inactive"}, {"measurement": "outcome", "setting": "[7]", "value": "inactive"}, {"measurement": "outcome", "setting": "[6]", "value": "inactive"}]}, {"compound": "O=P(Oc1ccccc1)(Oc1ccccc1)Oc1ccccc1", "values": [{"measurement": "outcome", "setting": "[8]", "value": "inactive"}, {"measurement": "AC50", "setting": "[3]", "value": "18.8 µM (active)"}, {"measurement": "AC50", "setting": "[1]", "value": "0.00229 µM (active)"}, {"measurement": "AC50", "setting": "[5]", "value": "11.3 µM (active)"}]}, {"compound": "CCCCN(CC)C(=O)SCCC", "values": [{"measurement": "outcome", "setting": "[1]", "value": "inactive"}, {"measurement": "outcome", "setting": "[6]", "value": "inactive"}]}, {"compound": "CC(C)(C)OOC(C)(C)C", "values": [{"measurement": "outcome", "setting": "[1]", "value": "inactive"}]}, {"compound": "CCOC(=O)c1ccccc1N", "values": [{"measurement": "outcome", "setting": "[1]", "value": "inactive"}]}, {"compound": "CSC(C)(C)C=NO", "values": [{"measurement": "outcome", "setting": "[3]", "value": "inactive"}, {"measurement": "outcome", "setting": "[1]", "value": "inactive"}, {"measurement": "outcome", "setting": "[5]", "value": "inactive"}]}, {"compound": "O=[N+]([O-])c1ccc(Cl)c(Cl)c1", "values": [{"measurement": "AC50", "setting": "[1]", "value": "9.12 µM (active)"}, {"measurement": "outcome", "setting": "[5]", "value": "inactive"}, {"measurement": "outcome", "setting": "[2]", "value": "inactive"}]}, {"compound": "O=c1ssc(Cl)c1Cl", "values": [{"measurement": "outcome", "setting": "[1]", "value": "inactive"}, {"measurement": "AC50", "setting": "[5]", "value": "14.5 µM (active)"}, {"measurement": "AC50", "setting": "[2]", "value": "18.3 µM (active)"}]}, {"compound": "CCNc1nc(Cl)nc(NC(C)(C)C)n1", "values": [{"measurement": "AC50", "setting": "[1]", "value": "0.0134 µM (active)"}, {"measurement": "outcome", "setting": "[6]", "value": "inactive"}]}, {"compound": "CCOS(=O)(=O)OCC", "values": [{"measurement": "outcome", "setting": "[1]", "value": "inactive"}]}, {"compound": "CC(C)Nc1ccc(Nc2ccccc2)cc1", "values": [{"measurement": "AC50", "setting": "[3]", "value": "25 µM (active)"}, {"measurement": "AC50", "setting": "[5]", "value": "1.69 µM (active)"}, {"measurement": "AC50", "setting": "[2]", "value": "2.93 µM (active)"}]}, {"compound": "Cc1ccc(N)cc1N", "values": [{"measurement": "outcome", "setting": "[7]", "value": "inactive"}]}, {"compound": "O=S(=O)(c1ccc(O)cc1)c1ccc(O)cc1", "values": [{"measurement": "outcome", "setting": "[1]", "value": "inactive"}, {"measurement": "outcome", "setting": "[6]", "value": "inactive"}]}, {"compound": "CC(C)(C)c1ccc(O)cc1", "values": [{"measurement": "outcome", "setting": "[3]", "value": "inactive"}, {"measurement": "outcome", "setting": "[4]", "value": "inactive"}]}, {"compound": "ClC(Cl)c1ccccc1", "values": [{"measurement": "outcome", "setting": "[1]", "value": "inactive"}]}, {"compound": "c1ccc(OP(Oc2ccccc2)Oc2ccccc2)cc1", "values": [{"measurement": "outcome", "setting": "[1]", "value": "inactive"}, {"measurement": "outcome", "setting": "[5]", "value": "inactive"}, {"measurement": "outcome", "setting": "[6]", "value": "inactive"}]}, {"compound": "CCCCN(CCCC)SN(C)C(=O)Oc1cccc2c1OC(C)(C)C2", "values": [{"measurement": "outcome", "setting": "[1]", "value": "inactive"}, {"measurement": "outcome", "setting": "[6]", "value": "inactive"}]}, {"compound": "CC1(C)CN=C(NN=C(/C=C/c2ccc(C(F)(F)F)cc2)/C=C/c2ccc(C(F)(F)F)cc2)NC1", "values": [{"measurement": "outcome", "setting": "[1]", "value": "inactive"}, {"measurement": "AC50", "setting": "[9]", "value": "0.109 µM (active)"}, {"measurement": "AC50", "setting": "[2]", "value": "1.6 µM (active)"}]}, {"compound": "CCCN(CCC)c1c([N+](=O)[O-])cc(C(C)C)cc1[N+](=O)[O-]", "values": [{"measurement": "outcome", "setting": "[7]", "value": "inactive"}]}, {"compound": "Nc1ccc([N+](=O)[O-])cc1Cl", "values": [{"measurement": "AC50", "setting": "[10]", "value": "0.0449 µM (active)"}]}, {"compound": "Oc1ccc(I)cc1", "values": [{"measurement": "AC50", "setting": "[10]", "value": "2.5 µM (active)"}]}]}
